In PubChem BioAssay (NCI):
“And” between values parts separate entries of the source, which are not always exact repeats. Equal values may be shown once. This is part of a sample that, as a whole, favours compounds with a hit. Of some 83,000 tested, about 20% had one in any assay.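 The endpoint reported here, percent growth, reads 100 for growth as untreated, 0 for no net growth and -100 for all cells dead.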 The source made the active and inactive calls. How the source made its calls: active means growth percent below 10; inactive means the rest.

What follows are compounds tested on MCF7 breast (assay: NCI-60 one-dose screen, 48 h (100 = growth as untreated, 0 = no growth, -100 = all killed)). Conditions: 10 µM.

SMILES | growth
Nc1nc(=S)c2[nH]cnc2[nH]1 | 8.17% (active) and -0.975% (active)
N#CC(=S)Nc1ccc(Cl)c(Cl)c1 | 5.23% (active)
COc1cc2oc3cc(=O)cc4oc(-c5ccccc5)cc(c2c2c1CCC(c1ccccc1)O2)c43 (configuration not stated) | 30% (inactive)
CS/C(=C\c1ccc(C(=O)c2ccc(C)cc2)n1C)S(C)=O (configuration not stated) | 89.6% (inactive)

Same assay, conditions: 10 µM unless noted

SMILES | growth
OCCCc1ccccc1 | 101% (inactive)
S=c1nn[nH]n1C1CCCCC1 | 101% (inactive)
CC1=CC(=O)C=CC1=Nc1ccc(N(C)C)cc1 | 89.9% (inactive) and 6.86% (active)
O=c1[nH]c(=S)[nH]n1C(=S)n1[nH]c(=S)[nH]c1=O | 91.8% (inactive)
CN(C)C(=N)N=C(N)N | 96.7% (inactive) and 146% (inactive)
COc1ccc2nccc(Cl)c2c1 | 98.5% (inactive)
COc1ccc(CCn2cnn3c(=O)c4ccccc4nc3c2=O)cc1OC | 106% (inactive) and 100% (inactive)
N=C(N=C(N)N)N1CCOCC1 | 92.9% (inactive) and 91.5% (inactive)
O=C1C(=O)c2ccccc2C(O)=C1CC=C(Cl)Cl | 37.9% (inactive) and 44.7% (inactive)
CCOC(=O)C1=C(C)NC(C)=C(C(=O)OCC)C1 | 102% (inactive) and 115% (inactive)
COc1ccc(CCO)cc1 | 102% (inactive)
COc1ccc(/C=N/Nc2nc3ccccc3s2)cc1 | 61.1% (inactive)
Nc1ccccc1SC1CC(=O)N(c2ccc(I)cc2)C1=O (configuration not stated) | 86.5% (inactive)
Clc1ccc2c(c1)N(C1CCCN(Cc3ccccc3)C1)c1ccccc1S2 (configuration not stated) | 18.4% (inactive)
COc1ccc([N+](=O)[O-])cc1OC | 87.5% (inactive) and 96.7% (inactive)
NC(=O)Cc1nc(O)cc(=O)[nH]1 | 95.5% (inactive)
N=C(N)N1CCc2ccccc2C1 | 106% (inactive) and 104% (inactive)

SMILES | growth
Clc1ccc2sc(-c3ccccc3)nc2c1 | 61.2% (inactive)
CC(C)(C)C1=CC(=O)C(C(C)(C)C)=CC1=O | 86.5% (inactive) and 97.2% (inactive)
Oc1ccc(O)c(-c2ccccc2)c1 | 39.5% (inactive)
COc1ccc(CCl)c(C)c1OC | 103% (inactive)
CCNC1=CC(=O)c2ncccc2C1=O | -13.2% (active)
O=C1C=CC(=O)N1Cc1ccco1 | 62% (inactive)
CC(C)=NOC(C)C(=O)O (configuration not stated) | 97% (inactive)
Cc1cc2nc3ccc(=[N+](C)C)cc-3sc2cc1N | -3.34% (active) and -28.7% (active)
c1ccc2c[n+](Cc3ccc4ccccc4n3)ccc2c1 | 72.2% (inactive)
COc1cc([C@@H]2c3cc4c(cc3[C@H](O)[C@H]3COC(=O)[C@@H]23)OCO4)cc(OC)c1OC | 18.4% (inactive) and 5.61% (active)
NNC(=O)Nc1ccccc1 | 89.3% (inactive)
Cc1nc2c(=O)[nH]c(=S)[nH]c2[nH]c1=O | 101% (inactive) and 99.9% (inactive)
Oc1cccnc1CN1CCOCC1 | 95.2% (inactive) and 90.7% (inactive)
O=C1c2ccccc2CN1c1ccccc1 | 106% (inactive)
COC1C(OC(N)=O)C(O)C(Oc2ccc3c(O)c(NC(=O)c4ccc(O)c(CC=C(C)C)c4)c(=O)oc3c2C)OC1(C)C (configuration not stated) | 96.8% (inactive) and 93.4% (inactive)
C/C=C/C(=O)OCCCCCCCCCCCC | 102% (inactive)
